Reference: PubChem BioAssay
Calls of active or inactive are those of the source.

Each compound was assayed against NADPH oxidase 2 (Homo sapiens) (UniProt P04839) (assay: NOX2-dependent H2O2 signal modulators, primary screen, NOX inhibitor project, cell-based, HEK293-NOX2, PMA-stimulated, Amplex Red fluorescence (AID 1159; note: test concentration not given here)). Details: 45 min, higher = more signal, called active from +8 up or from −8 down.
Sequence of NADPH oxidase 2 (Homo sapiens) (P04839 whole entry, looked up): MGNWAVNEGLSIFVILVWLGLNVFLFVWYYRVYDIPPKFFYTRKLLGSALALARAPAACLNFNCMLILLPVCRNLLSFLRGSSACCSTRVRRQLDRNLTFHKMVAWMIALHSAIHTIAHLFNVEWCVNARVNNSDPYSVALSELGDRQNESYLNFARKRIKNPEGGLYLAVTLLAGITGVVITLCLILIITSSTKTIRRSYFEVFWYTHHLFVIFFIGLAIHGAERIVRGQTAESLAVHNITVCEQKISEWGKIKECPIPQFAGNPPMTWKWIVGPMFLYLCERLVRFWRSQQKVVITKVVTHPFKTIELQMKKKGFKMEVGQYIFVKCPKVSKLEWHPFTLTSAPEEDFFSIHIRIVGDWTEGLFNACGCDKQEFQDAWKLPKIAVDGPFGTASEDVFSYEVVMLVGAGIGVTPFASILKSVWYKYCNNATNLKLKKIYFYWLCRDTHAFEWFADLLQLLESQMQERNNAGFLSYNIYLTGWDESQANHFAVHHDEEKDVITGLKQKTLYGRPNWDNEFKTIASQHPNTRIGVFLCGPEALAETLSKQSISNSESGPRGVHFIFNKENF

z-score, inactive:
O=C1C2C=CC(C(O)C3CCCCC3)N(Nc3ccc([N+](=O)[O-])cc3)C2C(=O)N1c1ccccc1 (stereo not given) -1.03
C=CCNC(=O)[C@H]1[C@@H]2C(=O)O[C@@H](c3ccccc3)[C@@H](c3ccccc3)N2[C@@H](c2ccc(OCCO)cc2)[C@]12C(=O)N(C(=O)OCCOC)c1ccccc12 2.35
O=C1C2C=CC(C(O)c3c(F)cccc3Cl)N(Nc3ccccc3)C2C(=O)N1c1ccccc1 (stereo not given) -1.69
CC(C)c1ccc(NN2C(C(O)c3cc(C(F)(F)F)cc(C(F)(F)F)c3)C=CC3C(=O)N(c4ccccc4)C(=O)C32)cc1 (stereo not given) -1.3
[N-]=[N+]=NCc1ccccc1C[C@]1(C(=O)O)N=C(c2ccc(OCCCO)cc2)O[C@H]1c1ccccc1N=[N+]=[N-] -2.14
O=C1O[C@H](c2ccccc2)[C@H](c2ccccc2)N2[C@H]1[C@@H](C(=O)NC[C@H](O)c1ccccc1)[C@]1(C(=O)Nc3ccccc31)[C@H]2c1ccc(OCCO)cc1 1.55
COC(=O)[C@@]1(Cc2ccc(F)cc2)[C@H]2c3cc(C(=O)N4CCCC4)n(Cc4ccc(C)o4)c3C[C@H]2CN1C(=O)c1ccccc1 -0.0294
COc1ccc([Si](C)(C)[C@H]2[C@H](CCn3cc([C@H](O)c4ccccc4)nn3)O[C@@]3(C(=O)N(Cc4cccc(N5CCOC5=O)c4)c4ccccc43)[C@@H]2C)cc1 0.0189
COc1ccc(CCNC(=O)[C@@]2(C)c3ccccc3C(=O)N(Cc3cc(F)cc(C(F)(F)F)c3)[C@H]2c2ccc(CO)cc2)cc1 -1.38
O=C1O[C@@H](c2ccccc2)[C@@H](c2ccccc2)N2[C@@H](c3ccc(OCCO)cc3)[C@]3(C(=O)Nc4ccccc43)[C@@H](C(=O)NC[C@H](O)c3ccccc3)[C@H]12 1.62
C=C(/C(=C/C[C@@H](OC(C)=O)c1ccc(OCCO)cc1)c1cnc2ccccc2c1)C(C)C -2.99
O=C1OCC=C[C@H]2OC34C=CCN(CCN5CCOCC5)C(=O)[C@H]3N(CCCO)C(=O)[C@@H]4[C@@H]12 (stereo not given in full) 0.812
C=CC[C@]1(C(=O)NCCCOC)N=C(c2ccc(OCCCO)cc2)O[C@H]1c1ccccc1N=[N+]=[N-] -1.06
COCC(=C=CC[C@H](O)c1ccccc1OCCO)C[C@H](O)c1cc(Cl)cc(Cl)c1O -5.19
COC(=O)c1c(CC[C@@H](CO)NC(=O)N2CCC[C@H]2Cn2cc(-c3ccccn3)nn2)oc(C(C)=O)c1C(=O)OC -2.6
C=CCN(Cc1ccccc1)C(=O)C(c1cccs1)N(CCOCCO)C(=O)/C=C\C(=O)O (stereo not given) -0.00856
CCN(CC)c1ccc(N2CC=CC34O[C@@H]5/C=C\CCCOC(=O)C5[C@H]3C(=O)N(CCO)[C@@H]4C2=O)cc1 (stereo not given in full) -0.401
C=CC[C@@]1(C(N)=O)N=C(c2ccc(OCCCO)cc2)O[C@@H]1c1ccccc1CN=[N+]=[N-] -0.934
O=C1c2ccccc2[C@](Cc2ccccc2I)(C(=O)NC2CC2)[C@H](c2ccc(CO)cc2)N1C1CCCCC1 0.478
O=C(NCc1ccccc1)[C@@]1(CCS(=O)(=O)c2ccccc2)N=C(c2ccc(OCCCO)cc2)O[C@H]1c1ccccc1 -0.321
CCCCCN1CC=CC23O[C@@H]4/C=C\CCCOC(=O)C4[C@H]2C(=O)N(CCCO)[C@@H]3C1=O (stereo not given in full) 1.46
C=CCNC(=O)[C@@H]1[C@H]2C(=O)O[C@H](c3ccccc3)[C@H](c3ccccc3)N2[C@H](c2ccccc2OCCO)[C@@]12C(=O)N(C(=O)OCCOC)c1ccc(C#CCNC(N)=O)cc12 1.77
COCCOC(=O)N1C(=O)[C@@]2(c3cc(C#CCCO)ccc31)[C@H](C(=O)N1CCN(c3ncccn3)CC1)[C@H]1C(=O)O[C@H](c3ccccc3)[C@H](c3ccccc3)N1[C@@H]2c1ccccc1OCCO 1.45
COc1ccc(CCN2C(=O)[C@@]3(c4ccc([N+](=O)[O-])cc4)CC(=O)N(C4CCCCC4)[C@@H]3c3ccc(CO)cc32)cc1 -1.47
CCOC(=O)C[C@H]1[C@H](OC(=O)c2ccc(C(=O)c3ccccc3)cc2)[C@@H](NC(=O)c2ccc(-c3ccccc3)cc2)c2cc(OCCCO)ccc2N1C(=O)c1ccccc1 0.788
